# TRPV1 potentiator: potentiators of human vanilloid receptor 1 (TRPV1); Q8NER1; TRPV1-expressing cells, Fluo-8 calcium influx, capsaicin EC20 potentiation; 320,000 compounds, 0.02% hits; potentiation, % at 8.33 µM; in the data active = potentiation above about 80%; inconclusive = between about 30% and that limit; note: 0% is about no effect
#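 Fluo-8 calcium influx in TRPV1-expressing cells, kinetic read (ex 480/em 520 nm). Compound added and read 3 min for agonist activity, followed by capsaicin at EC20 final and 2 min further read for enhancement.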
# KCNH2 3.1 inh: inhibitors of human KCNH2 3.1 potassium channel isoform; U2OS KCNH2 3.1, thallium flux FluxOr; hits give low values; activity change, % (tested at about 1.8 µM); 340,000 compounds, 0.95% hits; AID 720553;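 active = maximum activity change below -70%; inconclusive = maximum activity change from -70% to -50%; inactive = maximum activity change above -50%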;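 note: thallium influx rate constant from kinetic fluorescence after stimulation buffer; % is set by controls: 0 for no effect and ±100 for the full control effect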
#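 Thallium flux read-out: FluxOr dye with Red40 quencher in HBSS/HEPES, 45 min at RT. Rate constants from kinetic reads were normalized to positive and negative DMSO controls. Cells: U2OS virally expressing the 3.1 isoform.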
# KCNH2 WT inh: inhibitors of human wildtype KCNH2 potassium channel. Q12809. U2OS, BacMam KCNH2, thallium flux FluxOr; hits give low values. activity change, % at 1.84 µM. 340,000 compounds, 0.37% hits. AID 720551;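 active = maximum activity change below -70%; inconclusive = maximum activity change between -70% and -50%; inactive = maximum activity change above -50%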; note: % is set by controls: 0 for no effect and ±100 for the full control effect
# Target sequence (Q12809 whole entry, looked up): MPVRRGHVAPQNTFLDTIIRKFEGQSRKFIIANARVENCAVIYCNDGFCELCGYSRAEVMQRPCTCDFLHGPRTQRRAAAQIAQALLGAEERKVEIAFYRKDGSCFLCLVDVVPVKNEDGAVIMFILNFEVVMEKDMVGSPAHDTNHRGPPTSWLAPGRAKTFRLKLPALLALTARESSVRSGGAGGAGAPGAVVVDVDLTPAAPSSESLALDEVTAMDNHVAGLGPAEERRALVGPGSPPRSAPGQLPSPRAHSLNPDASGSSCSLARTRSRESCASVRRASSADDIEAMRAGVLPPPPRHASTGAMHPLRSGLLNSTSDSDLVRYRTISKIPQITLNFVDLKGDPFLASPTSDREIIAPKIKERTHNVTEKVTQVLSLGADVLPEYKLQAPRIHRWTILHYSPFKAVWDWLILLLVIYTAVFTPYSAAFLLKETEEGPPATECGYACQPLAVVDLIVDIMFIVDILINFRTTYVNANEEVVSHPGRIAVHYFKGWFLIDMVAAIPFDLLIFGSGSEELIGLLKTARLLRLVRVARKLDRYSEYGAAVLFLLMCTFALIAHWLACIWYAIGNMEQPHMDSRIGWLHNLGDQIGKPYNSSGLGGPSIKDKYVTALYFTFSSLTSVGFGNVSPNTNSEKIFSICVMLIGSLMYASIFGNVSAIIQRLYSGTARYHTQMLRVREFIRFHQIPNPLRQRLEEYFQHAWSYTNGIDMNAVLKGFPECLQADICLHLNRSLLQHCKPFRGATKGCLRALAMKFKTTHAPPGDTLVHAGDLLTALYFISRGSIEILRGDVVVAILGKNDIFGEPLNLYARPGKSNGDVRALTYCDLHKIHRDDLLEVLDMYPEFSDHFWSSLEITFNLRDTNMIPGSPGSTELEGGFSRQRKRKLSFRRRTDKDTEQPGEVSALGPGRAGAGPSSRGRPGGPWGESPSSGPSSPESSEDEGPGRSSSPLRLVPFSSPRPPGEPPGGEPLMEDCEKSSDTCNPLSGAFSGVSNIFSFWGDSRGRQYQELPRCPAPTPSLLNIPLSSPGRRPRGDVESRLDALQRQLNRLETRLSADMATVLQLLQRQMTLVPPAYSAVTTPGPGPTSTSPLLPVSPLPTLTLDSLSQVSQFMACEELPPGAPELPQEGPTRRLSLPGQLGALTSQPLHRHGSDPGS
#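 U2OS cells transduced with wild-type KCNH2 virus are loaded with FluxOr dye for 45 min, and thallium flux is measured in kinetic reads before and after stimulation buffer. Rate constants are normalized to DMSO controls.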
# ClpP mod: qHTS Assay for Activators of ClpP. AID 651965, 2013. Potency, µM (highest dose often 57.5 µM), inactives show top-dose activity change, negative = active. purified B. subtilis ClpP, FRET peptide cleavage, 20 min. 340,000 compounds, 1.9% hits. ATP-dependent Clp protease proteolytic subunit (Bacillus subtilis (strain 168)), P80244; active = well fitted falling curve with a large enough effect; inconclusive = small, poorly fitted or top-dose-only effect; inactive = no such curve, though single readings can be large or run the other way; note: potency is the fitted concentration of half-maximal effect; the source files actives as falling curves though it sought activators and does not explain the sign; nearly all actives have a fitted effect of over 65% in size
#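 ClpP 10 microg/mL final, pH 8 Tris/KCl buffer with BSA, glycerol, Tween-20; compound pinned in; FRET-FV substrate; RT 20 min; Ex320/Em430; ΔFRET vs ADEP 5.8 microM, DMSO, no enzyme.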
# TRPV1 agonist: human TRPV1 agonism. Q8NER1. TRPV1-expressing cells, Fluo-8 calcium influx, agonist mode. activation, % at 8.33 µM. 320,000 compounds, 0.19% hits. AID 540275; in the data active = activation above about 80%; inconclusive = between about 30% and that limit; note: 0% is about no effect
#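 TRPV1-expressing cells were cultured overnight at 35.5C and loaded with Fluo-8 calcium dye for 40 to 90 min at room temperature. After a 10 s baseline, compound was added and calcium influx was read kinetically for 3 min (ex 480/em 520 nm).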
# p53 reactivator: restores transcriptional activity of mutant p53; Potency, µM (top dose mostly 92.2 µM), for inactives: at the top dose activity change, positive = activation, usual class: activators; AID 504706; H1299 p53-A138V BP100-luciferase reporter, luminescence, 24 h; 320,000 compounds, 0.063% hits; active = well fitted activation curve with a large enough effect; inconclusive = small, poorly fitted or top-dose-only effect; inactive = no such curve, though single readings can be large or run the other way; note: potency is the fitted concentration of half-maximal effect; % of control where 0% means no effect; nearly all actives have a fitted effect of over 45% in size
#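 H1299 (p53-null), stable ts p53-A138V + BP100-Luc; 1000 cells/well, Opti-MEM/10% FBS; cpd 4 pt, 1:5; 24 h, 37 deg C, 5% CO2; detection reagent 10 min RT; luminescence.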
# * hit, by the source's call; i = inactive; ? = inconclusive; . = not tested or not shown; ! = a repeat was not active. In the library only some 2.6% were active in any assay of this set; here they are far more common.
SMILES,TRPV1 potentiator,KCNH2 3.1 inh,KCNH2 WT inh,ClpP mod,TRPV1 agonist,p53 reactivator
COc1ccc(Cc2c(-c3ccc(Cl)cc3)nc3cc(C)c(Br)c(C)n23)c(C)c1,.,.,.,-0.4%,.,.
CC(C)[C@H]1COCCS(=O)(=O)N1Cc1cccc([N+](=O)[O-])c1,.,.,.,0.7%,.,.
CC1CCN(C2=NC(=O)/C(=C/c3ccccc3F)S2)CC1,-4.0,-3.9,10.8,-0.9%,88.2*,16.7%
COc1cc2c(cc1OC)C(c1ccc(Cl)cc1)CC(=O)N2 (stereo not drawn),?,-5.4,-14.3,0.0%,10.4,-7.9%
OC1CCN(c2cc(-c3ccccc3)nc3cc(-c4ccc(F)cc4)nn23)CC1,3.2,-1.1,i,.,4.5,-3.8%
O=C(/C(C=Nc1ccc(F)cc1)=C(/O)c1ccco1)C(F)(F)F,-2.1,-0.6,-0.9,25.1µM*,0.5,?
CCn1c(=O)c(=O)[nH]c2cc(C(=O)NC3CC3)ccc21,-6.6,6.0,-2.0,31.6µM*,0.2,-3.3%
COC(=O)[C@@]12C[C@@H](CC(=O)N3CCCCC3)C(=O)N(Cc3ccccc3)C1=CCC(C)(C)C2,.,.,.,2.6%,.,.
COCCNC(=O)CSc1nc(-c2ccccc2)c(-c2ccccc2)o1,-18.9,-3.4,7.3,-19.3%,?,-13.6%
S=c1[nH]nc(CSCCOc2ccccc2)o1,1.8,0.6,-2.0,.,-2.1,-3.0%
C/C=C/c1cccc(-c2nc(C(=O)NC3CCC3)cc3c2[C@@H](CCO)N(S(=O)C(C)(C)C)C3)c1 (stereo partly drawn),.,.,.,-0.6%,.,.
COc1ccc(C(=O)NNc2ncnc3c2cnn3-c2ccc(C)cc2C)cc1,.,.,.,-5.5%,.,.
CCc1nc2ccc(C(=O)Nc3ccc(OC)c(OC)c3)cn2c1N(CCC(C)C)CCN(C)C,.,.,.,2.5%,.,.
CCOc1cc(S(=O)(=O)N2CCC(c3nc4ccccc4s3)CC2)c(OCC)cc1S(=O)(=O)N1CCCCC1,1.2,4.6,5.8,11.9%,-1.2,-3.7%
CCN1CCN(Cc2c(O)ccc3oc(C)c(C(=O)Nc4ccc(OC)cc4)c23)CC1,.,.,.,2.1%,.,.
O=C(c1cccc(Cl)c1)N1CCN(Cc2ccc3c(c2)OCO3)CC1,-20.3,-1.2,-13.9,0.4%,?,10.1%
CCOC(=O)[C@]12CCC=C1N(Cc1ccc3c(c1)OCO3)C(=O)[C@H](CC(=O)N1CCN(C(=O)c3ccco3)CC1)C2,.,.,.,-1.0%,.,.
COc1ccc(N2C(=O)c3ccccc3NC2c2ccc(OC)c(COc3ccccn3)c2)cc1 (stereo not drawn),-0.7,5.2,35.7,25.1µM*!,-0.9,?
CCS(=O)(=O)N1CCc2cc(C(=O)NCCc3ccc(OC)c(OC)c3)ccc21,.,.,.,-6.5%,.,.
CCOC(=O)c1c(NC(=O)c2cccs2)sc(CC)c1-c1cccs1,-4.8,8.9,-5.3,31.6µM*,?,-0.7%
CCC(=O)N1CCN(c2ccnc3cc(Cl)ccc23)CC1,-31.9,-11.4,7.6,.,?,-6.7%
C=CCc1cc(OC)ccc1OCC(O)CN1CCN(c2ccc(OC)cc2)CC1 (stereo not drawn),5.8,-81.6*!,59.6,-2.1%,2.0,-8.7%
COc1ccc(-c2nsc(C(=O)N(c3ccc(F)cc3)C(C(=O)NC3CCCC3)c3ccc(OC)cc3)c2N)cc1 (stereo not drawn),-9.9,-15.0,4.5,15.8µM*,0.9,7.4%
CC(=O)Nc1ccc(C(=O)N2CCCCC2c2cc(C(=O)NCc3ccc(F)cc3)no2)cc1 (stereo not drawn),.,.,.,-1.1%,.,.
CC1CCCCN1CCCNC(=O)C1CCN(c2nnc(-n3cccc3)s2)CC1 (stereo not drawn),?,-200.7*,23.5,-0.5%,-0.9,-6.0%
SMILES,TRPV1 potentiator,KCNH2 3.1 inh,KCNH2 WT inh,ClpP mod,TRPV1 agonist,p53 reactivator
COCCn1cc(C(=O)N2CCN(C)CC2)c2c3ccccc3n(C)c2c1=O,-2.1,6.4,-7.9,11.2µM*,1.7,-8.1%
COc1ccc(CCN(C)Cc2ccc(OC)c(OCc3ccccc3)c2)cc1OC,1.6,?,16.0,1.1%,2.5,-5.4%
CCCNC(=O)c1csc2c1CCCCC2,-12.5,-78.0*,0.2,1.1%,26.8,0.6%
Nc1ccc2oc3ccccc3c2c1,3.2,-17.6,-3.7,17.8µM*,-0.9,?
CCCCCC(O)(CCN1CCCCC1)c1ccc(OCC)cc1 (stereo not drawn),0.1,-113.9*,-98.9*,.,1.5,-9.2%
CCOC(=O)C1(CCOc2ccccc2)CCN(Cc2cc(OC)c(O)c(OC)c2)CC1,-18.5,-77.0*,-22.3,-0.4%,-1.3,.
CCOC(=O)c1ccc(NC(=O)c2cc3c(s2)CCC3)cc1,-11.9,9.9,5.9,.,106.2*,1.0%
Cc1oc2cc(O)ccc2c(=O)c1Oc1ccc(F)cc1,-7.3,23.8,9.9,4.0%,0.7,-3.1%
COc1cccc(Oc2c(C)oc3c(CN4CCCCC4)c(O)ccc3c2=O)c1,6.8,-4.9,-6.1,3.7%,-1.7,-2.3%
CCC(=O)N1c2nc(-c3ccco3)nn2C2(CCCCC2)[C@@H]2CCCC[C@@H]21,.,.,.,0.5%,.,.
NC(=O)CSc1nnc(-c2cc(-c3ccc(Cl)cc3)nc3ccccc23)o1,0.5,32.1,4.1,.,-3.8,-4.0%
CCOc1ccccc1C(=O)Nc1cccc2ccc(C)nc12,.,.,.,31.6µM*,.,.
COC(=O)c1sccc1NC(=O)Nc1ccc(C(C)=O)cc1,-10.3,-79.4*,16.3,-0.3%,?,?
O=[N+]([O-])c1cccnc1Oc1ccc(C2SCCS2)cc1,.,16.3,-153.4*,2.3%,.,7.7%
N#CC(C#N)=C1C=C2C=C(N3CCOCC3)CCC2CC1 (stereo not drawn),-12.3,-19.0,-36.5,0.3%,139.7*,0.8%
O=c1c2c(nc3c(-c4cccc5ccccc45)c[nH]n13)CCC2,?,15.2,-0.6,11.2µM*,16.4,10.9%
COc1cccc(-c2nc(CC(=O)O)cs2)c1OC,4.5,15.3,-19.7,12.6µM*,-0.6,1.5%
CN1C(=O)c2cccc3c(Cl)ccc(c23)C1=O,-0.6,5.9,-12.6,15.8µM*,1.5,-2.3%
Clc1ccc2[nH]c3c(NCCCN4CCOCC4)ncnc3c2c1,7.8,-16.9,-7.8,20µM*,2.5,-0.8%
CCOC(=O)c1[nH]c2ccc(OC)cc2c1NC(=O)NC(C)C,-4.9,2.1,4.4,17.8µM*,1.6,-1.1%
O=C(CN(Cc1ccccc1)S(=O)(=O)c1ccccc1)NC1CC1,3.3,-0.6,-159.1*,0.5%,-0.6,-5.8%

# Bioassay records from PubChem BioAssay.
